In all, about 310,000 compounds went through this assay and about 14,000 (4.5%) showed an effect of 50% or more. Effects have a minus sign here. What follows is part of a selection rich in strong results, with near analogues and random picks from the rest.
Molecular target: human ether-à-go-go-related gene (hERG) potassium channel (human, UniProt Q12809)
Experiment: primary screen, population patch clamp on CHO cells stably expressing hERG; higher = less effect of the substance
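Note: peak tail current of the secondary pulse compared with the same well before compound.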

Sequence of human ether-à-go-go-related gene (hERG) potassium channel (Q12809 whole entry, looked up): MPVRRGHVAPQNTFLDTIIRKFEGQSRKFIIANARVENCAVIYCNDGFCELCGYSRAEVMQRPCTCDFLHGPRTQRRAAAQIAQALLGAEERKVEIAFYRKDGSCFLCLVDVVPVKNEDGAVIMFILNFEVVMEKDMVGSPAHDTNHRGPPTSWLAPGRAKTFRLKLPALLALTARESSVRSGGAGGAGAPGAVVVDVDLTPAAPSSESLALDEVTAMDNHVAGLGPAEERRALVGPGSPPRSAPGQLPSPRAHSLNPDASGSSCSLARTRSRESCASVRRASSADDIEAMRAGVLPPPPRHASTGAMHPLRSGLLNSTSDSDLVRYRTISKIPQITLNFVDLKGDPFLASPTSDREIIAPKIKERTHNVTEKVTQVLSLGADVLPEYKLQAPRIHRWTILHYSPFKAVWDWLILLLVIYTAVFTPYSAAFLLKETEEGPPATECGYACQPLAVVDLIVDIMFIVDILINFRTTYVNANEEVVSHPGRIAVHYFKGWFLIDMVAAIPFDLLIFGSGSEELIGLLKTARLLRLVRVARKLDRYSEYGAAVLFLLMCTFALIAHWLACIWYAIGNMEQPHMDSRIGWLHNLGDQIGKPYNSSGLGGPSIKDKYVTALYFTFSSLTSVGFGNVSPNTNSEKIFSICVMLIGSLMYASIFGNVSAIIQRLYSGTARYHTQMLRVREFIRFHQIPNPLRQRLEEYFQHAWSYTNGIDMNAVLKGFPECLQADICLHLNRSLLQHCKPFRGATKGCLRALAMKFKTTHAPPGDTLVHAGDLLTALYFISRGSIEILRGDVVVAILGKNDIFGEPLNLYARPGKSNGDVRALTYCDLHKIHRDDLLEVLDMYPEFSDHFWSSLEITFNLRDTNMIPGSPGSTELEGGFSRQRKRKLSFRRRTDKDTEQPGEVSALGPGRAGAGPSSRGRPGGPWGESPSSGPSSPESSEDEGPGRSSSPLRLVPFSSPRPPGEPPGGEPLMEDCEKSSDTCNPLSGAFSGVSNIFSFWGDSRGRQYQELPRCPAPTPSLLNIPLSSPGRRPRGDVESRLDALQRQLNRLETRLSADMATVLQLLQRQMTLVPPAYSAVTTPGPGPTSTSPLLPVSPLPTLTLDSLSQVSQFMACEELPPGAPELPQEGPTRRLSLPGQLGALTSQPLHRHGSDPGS

Structure (SMILES)	hERG current change (%, negative = inhibition) at 10uM
C=CCn1c(SCc2c(C(=O)OC)sc(N)c2C(=O)OC)nnc1-c1ccc(Cl)cc1	-58.1%
CCc1cc(=O)[nH]c(SCCC(F)=C(F)F)n1	27.7%
COc1ccc(C)cc1Nc1n[n+](-c2ccccc2)c(-c2ccc(OC)c(OC)c2OC)s1.[Cl-]	-71.8%
COc1ccc(-n2c(SCC(=O)Nc3cccc(C(=O)O)c3)nnc2-c2ccco2)cc1	17.7%
Br.COc1ccc(N=C/C=C2/C=C(c3ccccc3)OC(C)(C)O2)cc1	-49.1%
COCCn1c(-c2ccco2)nc2nc3ccccc3nc21	2.99%
CCOC(=O)N1CCN(C(=O)CN(C2CCCCC2)S(=O)(=O)c2ccc(Cl)cc2)CC1	-47.8%
Cc1ccc(CN2CCN(Cc3ccccc3F)CC2)cc1.O=C(O)C(=O)O	-12.2%
COc1ccc(/C(C)=N/NC(=O)C2C3CCCCC32)c(OC)c1 (stereo not shown)	-0.79%
COc1cc(CNC(C)C)ccc1OCC(=O)Nc1cccc2ccccc12	-27.2%
Br.CC(C)(C)C(=O)CN1C2=NCCN2c2ccccc21	-32.1%
N#C/C(=C\c1ccc(N2CCOCC2)c([N+](=O)[O-])c1)c1nc2ccccc2[nH]1	-59.6%
Cc1cc(Cl)ccc1OCc1n[nH]c(=S)n1C1CCCCC1	21.1%
Cc1ccc(C)c(NS(=O)(=O)c2cc(C(=O)NCc3ccco3)ccc2C)c1	-52.3%
O=C(CCCSc1nc2ccccc2[nH]1)Nc1ccccc1	7.05%
CCC(C(=O)NC1CCCCC1)n1c2ccccc2c2nc(=O)cc(C)n21 (stereo not shown)	10.4%
COc1ccc(C(=O)Nc2ccc(N3CCCCC3)cc2)cc1Br	-8.48%
O=C(N/N=C/c1ccc2c(c1)OCO2)c1ccc(Cl)cc1Cl	20.3%
CCN1C(=O)/C(=C/c2cccs2)N(C)C1=S	-7.99%
C/C(=N/NC(=O)C(O)(c1ccccc1)c1ccccc1)c1ccc([N+](=O)[O-])o1	-71.6%
O=C(c1ccc([N+](=O)[O-])s1)N1CCN(c2ccccc2)CC1	-25.8%
COc1ccc(OC)c(CCNC(=O)C(C)n2nc(C)c3c(C)n(-c4ccc(C)cc4)nc3c2=O)c1 (stereo not shown)	-53.2%
COc1c2ccccc2nc2ccccc12	13.3%

Structure (SMILES)	hERG current change (%, negative = inhibition) at 10uM
C[C@@H](O)c1nc2ccccc2n1N	9.12%
O=C(Nc1ccnn1C1CCN(Cc2ccccc2OC(F)F)CC1)c1cccc(F)c1	-52.4%
COc1ccc(CNC(=O)C23CN(Cc4ccccc4)CC2C(c2ccc([N+](=O)[O-])cc2)=NO3)cc1 (stereo not shown)	-40.5%
O=C(O)CCS(=O)(=O)c1cc(Br)cc2c1N(C(=O)C1CC1)CC2	9.39%
O=C(O)c1ccc2c(c1)OCCO2	3.19%
COc1ccccc1CC(=O)Nc1ccc(S(=O)(=O)N2CCN(C)CC2)cc1	14.4%
CC(C)C(NC(=O)c1ccccc1)C(=O)NC1CCCc2ccccc21 (stereo not shown)	15%
CN(C)S(=O)(=O)c1ccc(N2CCCC2)c(C(=O)Nc2nc(-c3cc(F)ccc3F)cs2)c1	0.334%
COc1cc(CN2CCCCCC2)c([N+](=O)[O-])cc1OC	3.94%
O=C(c1ccc(F)cc1)n1c(=S)nc2ccccn21	-1.25%
O=C(Nc1ccccc1N1CCCC1)c1ccc(F)c(S(=O)(=O)N2CCOCC2)c1	-22.5%
Cc1ccc(C(=O)N/C(=C\c2ccco2)C(=O)NCc2cccnc2)cc1	-65.2%
CCOC(=O)C1=C(C)N(CCO)C(=O)NC1c1cccc(O)c1 (stereo not shown)	18.8%
COc1ccccc1NCC(O)COc1ccc(C(C)(C)C)cc1.O=C(O)C(=O)O (stereo not shown)	6.79%
CCN1CCN(C(=O)COc2cc(=O)n(CC)c3ccccc23)CC1	-2.67%
COc1cccc(N2CCN(C(=O)C3CCC(=O)N(C4CCCCCC4)C3)CC2)c1 (stereo not shown)	-32.8%
COc1ccc(-n2c(O)c(C(C)=NCCc3c[nH]c4ccccc34)c(=O)[nH]c2=O)cc1	14.6%
CCNc1nc(NCC)nc(N/N=C(\C)c2ccc(OC)cc2)n1	-14.1%
COc1cccc(CN2CCCC(N3CCc4ccccc4C3)C2)c1O (stereo not shown)	-17.7%
Cn1c(C(=O)N[C@@H](Cc2ccccc2)C(=O)NCCC(=O)O)cc2cc(Cl)ccc21	0.651%
NC(=O)c1ccc(N2CCN(S(=O)(=O)c3ccccc3)CC2)c([N+](=O)[O-])c1	-58.7%
O=C(c1cc(-c2cccc(O)c2)on1)N1CCN(C(c2ccccc2)c2ccccc2)CC1	10.8%
O=c1[nH]c(=O)n(Cc2ccco2)c(O)c1/C=N/N1CCCCC1	3.21%

From paper PMC4336329 (PLoS ONE, 2015)
